Out of some 5,600 compounds screened, about 390 (7%) showed an effect of 50% or more. The sample as a whole holds a higher share of strong results than the screen did. Non-standard residues stand in square brackets, D forms with d. Residues, ends and D or L forms follow the SMILES beside them. αMeP = C[C@@]1(C(=O)O)CCCN1
Tests used:
[1] = target: T1, Protein deacetylase HDAC6 (Homo sapiens) (UniProt Q9UBN7); settings: at 10 µM
T1 sequence (whole entry): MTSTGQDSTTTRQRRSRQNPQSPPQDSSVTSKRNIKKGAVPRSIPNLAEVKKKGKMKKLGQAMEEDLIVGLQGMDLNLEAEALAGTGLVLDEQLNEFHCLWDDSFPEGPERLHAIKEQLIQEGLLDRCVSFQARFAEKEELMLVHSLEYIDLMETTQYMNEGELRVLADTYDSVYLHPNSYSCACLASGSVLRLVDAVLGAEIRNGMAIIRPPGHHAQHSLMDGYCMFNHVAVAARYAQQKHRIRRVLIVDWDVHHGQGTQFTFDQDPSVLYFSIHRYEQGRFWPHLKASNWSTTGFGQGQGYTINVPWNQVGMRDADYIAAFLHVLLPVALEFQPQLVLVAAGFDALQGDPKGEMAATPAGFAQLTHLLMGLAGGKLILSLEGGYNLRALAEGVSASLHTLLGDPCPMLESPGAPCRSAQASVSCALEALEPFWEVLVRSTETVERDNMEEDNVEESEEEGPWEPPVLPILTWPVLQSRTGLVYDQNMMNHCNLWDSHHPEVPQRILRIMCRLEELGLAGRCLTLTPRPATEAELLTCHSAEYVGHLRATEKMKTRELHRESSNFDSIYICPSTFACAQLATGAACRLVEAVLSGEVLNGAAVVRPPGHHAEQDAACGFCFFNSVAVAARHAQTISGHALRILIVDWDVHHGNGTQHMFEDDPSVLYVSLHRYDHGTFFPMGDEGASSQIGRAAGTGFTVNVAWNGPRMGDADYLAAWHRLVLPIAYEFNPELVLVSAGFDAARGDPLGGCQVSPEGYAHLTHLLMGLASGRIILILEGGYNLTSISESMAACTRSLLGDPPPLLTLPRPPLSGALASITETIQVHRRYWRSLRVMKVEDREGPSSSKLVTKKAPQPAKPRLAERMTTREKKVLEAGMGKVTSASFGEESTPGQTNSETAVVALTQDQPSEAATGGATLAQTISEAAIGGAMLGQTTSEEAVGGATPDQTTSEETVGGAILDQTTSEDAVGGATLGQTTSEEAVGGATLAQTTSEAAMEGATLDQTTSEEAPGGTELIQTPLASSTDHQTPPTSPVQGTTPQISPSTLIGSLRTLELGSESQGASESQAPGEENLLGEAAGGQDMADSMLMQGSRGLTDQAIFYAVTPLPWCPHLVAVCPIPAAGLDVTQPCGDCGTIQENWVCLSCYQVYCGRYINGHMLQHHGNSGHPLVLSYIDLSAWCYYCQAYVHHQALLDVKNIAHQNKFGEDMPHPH

[2] = target: Protein deacetylase HDAC6 (Homo sapiens) (UniProt Q9UBN7); settings: at 10 µM; remark: listed apart in the source

Compound	inhibition [1]	inhibition [2]
COc1cc2c(NC3CCN(C(C)C)CC3)nc(N3CCC(F)(F)CC3)nc2cc1OCCCN1CCCC1	-5.91%	
Nc1ccn([C@@H]2C(F)=C(CO)[C@@H](O)[C@H]2O)c(=O)n1	8.8%	
O=C1NC(c2cccc([N+](=O)[O-])c2)=CCN1c1ccccc1O	31.3%	
Nc1nc(N)c(N=O)c(OCC2CCCCC2)n1	81.8%	
CN1CCN(CCCN2c3ccccc3Sc3ccc(C(F)(F)F)cc32)CC1	59.5%	
CCOC(=O)c1ccc(N)cc1	16.9%	
O=C(N/N=C/c1ccccc1O)c1ccccc1O	98.6%	
COc1cc2c(cc1-c1c(C)noc1C)ncc1[nH]c(=O)n([C@H](C)c3ccccn3)c12	12.8%	
CCn1c2ccccc2c2cc(CNC)ccc21	-7.52%	
CCOC(=O)C1=C(C)NC(=S)NC1c1cccc(O)c1 (stereo unspecified)	7.87%	
CCCC1(CCC)CCC2(CCN(CCCN(CC)CC)C2)CC1	-1.4%	
O=C(c1c(O)nc2cc(Cl)ccc2c1O)C1CC1	-2.41%	
C[C@@]1(C(=O)N[C@@H](CCC(=O)O)C(=O)O)CCCN1C(=O)CN (H-Gly-[αMeP]-Glu-OH)	-8.16%	
NCCCCCC(O)(P(=O)(O)O)P(=O)(O)O	0.9%	
C/N=C(/NC#N)NCCSCc1csc(NC(=N)N)n1	4.88%	
CNc1cc2[nH]c(=O)n(-c3ccc(NC(=O)NS(=O)(=O)c4ccc(Cl)s4)cc3)c(=O)c2cc1F	32.7%	
CCOc1cc(C(=O)Nc2ccc(Cl)c(-c3nc4ccccc4[nH]3)c2)cc(OCC)c1OCC	11.9%	
CN(C)CCOC1=Cc2ccccc2Sc2ccc(Cl)cc21	96.6%	
Cc1ccc(OCCSc2ncccn2)c(Br)c1	99.3%	
Cc1c(Cn2c(C)nc3c(C(=O)O)cc(N4CCOCC4)cc32)cccc1C(F)(F)F	13.4%	
COC(=O)Nc1nc2cc(C(=O)c3ccccc3)ccc2[nH]1	-5.79%	
COc1ccc2cc1Oc1ccc(cc1)C[C@H]1c3c(cc4c(c3Oc3cc5c(cc3OC)CCN(C)[C@@H]5C2)OCO4)CCN1C	-6.05%	

Compound	inhibition [1]	inhibition [2]
N=C(N)NCCC[C@@H](N)C(=O)N[C@@H](CCCNC(=N)N)C(=O)N1CCC[C@H]1C(=O)N1C[C@H](O)C[C@H]1C(=O)NCC(=O)N[C@@H](Cc1cccs1)C(=O)N[C@@H](CO)C(=O)N1Cc2ccccc2C[C@@H]1C(=O)N1[C@H](C(=O)N[C@@H](CCCNC(=N)N)C(=O)O)C[C@@H]2CCCC[C@@H]21	31.7%	
CC(=C\c1ccc(Cl)cc1)/C(C)=N/O	2.85%	
O=C1NCCN1CCN1CCC(c2cn(-c3ccc(F)cc3)c3ccc(Cl)cc23)CC1	3.95%	
CNC(=O)c1ccc(C)c(-n2c(C)cc(OCc3ccc(F)cc3F)c(Br)c2=O)c1	72.6%	
CN(C(=O)C(Cl)Cl)c1ccc(OC(=O)c2ccco2)cc1	5.17%	
O=C(CCCc1ccc(-c2ccccc2F)cc1)Nc1ccc(O)cc1	24%	
COc1c2occc2c(OC)c2c(=O)cc(C)oc12	-5.99%	
CC(C)Cc1ccc(C(C)C(=O)NO)cc1 (stereo unspecified)	49.7%	
O=C1C=CC(=O)C2=C1C1c3ccccc3C2c2ccccc21	-5.86%	
Ic1cc(-c2ccccc2)ncn1	25.2%	
CNCCC=C1c2ccccc2C=Cc2ccccc21	15.7%	
C#Cc1cccc(Nc2ncnc3cc(OC)c(OCCCCCCC(=O)NO)cc23)c1	101%	
COc1cccc(-c2cc(NCc3ccc4c(c3)OCO4)nc(N)n2)c1	68.7%	
c1cc(-c2sc(-c3ccncc3)c(-c3ccncc3)c2-c2ccncc2)ccn1	17%	
O=C(Nc1ccccc1)C12CC1/C(=N\O)c1ccccc1O2 (stereo unspecified)	16.1%	
NC(C(=O)O)c1cc(O)ccc1Cl (stereo unspecified)	15.3%	
CSc1ccc2c(c1)C(N1CCN(C)CC1)Cc1ccccc1S2 (stereo unspecified)	62.7%	
COC(c1ccccc1)(c1ccccc1)[C@H](Oc1nc(C)cc(C)n1)C(=O)O	-8.71%	
O=C(O)c1ccccc1	-0.18%	
C[N+]1(CCCCC[N+]2(C)CCCC2)CCCC1	1.14%	
Cn1cc(-c2cnc3ccc4ccc(CS(=O)(=O)NCc5ccccn5)cc4c(=O)c3c2)cn1	-2.81%	
Cc1cc(-c2nc3cc(F)ccc3s2)ccc1NC(=O)[C@@H](N)CCCCN	28.4%	

Compound	inhibition [1]	inhibition [2]
Nc1n[nH]c2nc3ccccc3nc12	53.6%	
O=c1c(O)c(-c2ccc(O)cc2)oc2cc(O)cc(O)c12	98.8%	
Cn1cnnc1Sc1c([N+](=O)[O-])ncn1C	19.5%	
O=C(O)C[C@H]1CC[C@H](c2ccc(-c3ccc(Nc4ccc(C(F)(F)F)nc4)cn3)cc2)CC1	17.5%	
Nc1nc2c(cnn2CCc2ccccc2)c2nc(-c3ccco3)nn12	61.6%	
COc1cccc(CCc2ccccc2OCC(CN(C)C)OC(=O)CCC(=O)O)c1 (stereo unspecified)	-7%	
[K+]	17.5%	
CC1(N)CCN(c2cnc(-c3cccc(Cl)c3Cl)c(N)n2)CC1	21.6%	
CCCCCCN(CCCCCC)C(=O)Cc1c(-c2ccc(F)cc2)[nH]c2ccccc12	0.87%	
COc1ccc([C@@H]2CC(=O)c3c(O)cc(O[C@@H]4O[C@H](CO[C@@H]5O[C@@H](C)[C@H](O)[C@@H](O)[C@H]5O)[C@@H](O)[C@H](O)[C@H]4O)cc3O2)cc1O	14.3%	
CCc1cnc(N2CCC(c3nc(COc4ccc(-n5cnnn5)cc4)cs3)CC2)nc1	14.7%	
O=S(=O)(Cc1ccccc1)Nc1ccc(-c2ccc3c(cnn3-c3ccc(F)cc3)c2)c(C(F)(F)F)c1	-8.14%	
CC(C)(C)NC(=O)[C@@H]1C[C@@H]2CCCC[C@@H]2CN1C[C@@H](O)[C@H](Cc1ccccc1)NC(=O)[C@H](CC(N)=O)NC(=O)c1ccc2ccccc2n1	2.2%	
O=C(OC(C(F)(F)F)C(F)(F)F)N1CCN(Cc2cccc(Oc3ccccc3)c2)CC1	-8.39%	
C=CC(C)(C)c1cc(/C=C/C(=O)c2ccc(O)cc2)c(OC)cc1O	75.1%	
O=[N+]([O-])c1cccc2c(Br)n[nH]c12	-0.83%	
CCc1nc2ccc(Cl)cn2c1C(=O)NCc1ccc(N2CCC(c3ccc(OC(F)(F)F)cc3)CC2)cc1	6.99%	
CC(C)c1cc(-c2n[nH]c(=O)n2-c2ccc3c(ccn3C)c2)c(O)cc1O	29.4%	
Cc1cc([C@@H](C)Nc2ccccc2C(=O)O)c2nc(N3CCOCC3)cc(=O)n2c1	92.5%	
COc1cc(NC(=O)Nc2cccc(CNC(=O)O[C@H]3CCOC3)c2)ccc1-c1cnco1	38.8%	
O=C(/C=C/c1cccc(S(=O)(=O)Nc2ccccc2)c1)NO	102%	
Cc1ccc(F)cc1C(=O)Nc1ccc(C(=O)N2Cc3cccn3Cc3ccccc32)c(Cl)c1	-1.78%	

Compound	inhibition [1]	inhibition [2]
CC(O)C(N)C(=O)O (stereo unspecified)	8.96%	
N#Cc1cccc(-c2nc(-c3cccnc3)no2)c1	19.8%	
COc1cc(/C=C/c2ccc(OC)cc2OC)cc(OC)c1	86.2%	
TEPRENONE, CHEMBL5314356		27.9%
COC(=O)c1ccccc1-c1c2ccc(N)cc2[o+]c2cc(N)ccc12	2.6%	
N[C@@H]1CCN(O)C1=O	19.6%	
COC(=O)Nc1nc2cc(C(=O)c3ccc(F)cc3)ccc2[nH]1	1.02%	
CCc1cccc(CC)c1NC(=O)c1nn(C)c2c1CCc1cnc(Nc3ccc(C(=O)NC4CCN(C)CC4)cc3OC(F)(F)F)nc1-2	-2.89%	
CN(C)C(=O)N[C@H]1CC[C@H](CCN2CCN(c3cccc(Cl)c3Cl)CC2)CC1	18.9%	
CC1(C)Oc2ccc(C#N)cc2[C@@H](N2CCCC2=O)[C@@H]1O	-9.16%	
O=C(O)c1cc2occc2[nH]1	21.7%	
O[C@@H](COc1cccc2ncccc12)CN1CCN([C@@H]2c3ccccc3[C@@H]3[C@H](c4ccccc42)C3(F)F)CC1	10.7%	
CC1(C)N=C(N)N=C(N)N1OCCCOc1cc(Cl)c(Cl)cc1Cl	12%	
Cc1ccc2c(c1)C(=O)[C@]1(O)CCN(c3ccccc3)C1=N2	-8.19%	
COC(=O)Nc1nc2cc(Sc3ccccc3)ccc2[nH]1	65.2%	
CC(C)c1c(NC(=O)Nc2ccc(Cl)cc2)c(=O)n(-c2ccccc2)n1C	-4.84%	
CC(C)(C)C(O)/C=C/c1ccc2c(c1)OCO2 (stereo unspecified)	15.9%	
CC(=O)NC[C@H]1CN(c2ccc(N3CCSCC3)c(F)c2)C(=O)O1	9.47%	
C=CCN(C)CCCCCCOc1ccc(C(=O)c2ccc(Br)cc2)c(F)c1	8.93%	
N#C/C(=C\c1ccc(O)c(O)c1)C(=O)NCCCc1ccccc1	88.2%	
CCC[C@@H](NC(=O)N1C(=O)C(CC)(CC)[C@@H]1Oc1ccc(C(=O)N2CCN(C)CC2)cc1)c1ccc2c(c1)OCO2	9.19%	
CN(C)CCOC(=O)COc1ccc(Cl)cc1	1.19%	

Compound	inhibition [1]	inhibition [2]
Cc1coc2c1C(=O)C(=O)c1c-2ccc2c1CCCC2(C)C	42%	
C[C@@H]([C@H](C)O)[C@H](N)C(=O)O	-7.36%	
CC(C)n1nc(C#Cc2ccccc2)c2c(N)ncnc21	19%	
Nc1ccc2cc3ccc(N)cc3nc2c1	6.02%	
Cc1cc(C(=O)Nc2nc3cccc(Cl)c3n2[C@@H]2CCCCN(C(=O)/C=C/CN(C)C)C2)ccn1	-3.32%	
CC(C)Oc1ccc2c(=O)c(-c3ccccc3)coc2c1	95.2%	
O=C(CN1C2=NCCN2c2ccccc21)c1ccc(-c2ccccc2)cc1	11.4%	
Cc1[nH]c(/C=C2\C(=O)Nc3ccccc32)c(C)c1CCC(=O)O	30.1%	
CCCCc1nc(Cl)c(C(=O)O)n1Cc1ccc(-c2ccccc2-c2nn[nH]n2)cc1	6.5%	
O=C1c2c(O)cccc2Cc2cccc(O)c21	3.84%	
CCCCCCCN(CC)CCCC(O)c1ccc(NS(C)(=O)=O)cc1 (stereo unspecified)	30.4%	
O=C(Nc1ccc(C(=O)O)c(O)c1)c1ccccc1	68.6%	
c1ccc2[nH]c(-c3cscn3)nc2c1	97.3%	
COc1cc2nc(N3CCC(N4CCCCC4)CC3)nc(NC3CCCCCC3)c2cc1OC	0.07%	
CCCCc1nc2cc(/C=C/C(=O)NO)ccc2n1CCN(CC)CC	102%	
O=C(O)C1(c2ccc(-c3ccc(Cl)c(Cl)c3)c(F)c2)CC1	33.4%	
CCN(CC)CCNC(=O)c1c(C)[nH]c(/C=C2\C(=O)Nc3ccc(F)cc32)c1C	16.3%	
CC(C)=CCOc1ccc(/C=C/C(=O)c2ccc(OCC=C(C)C)cc2OCC(=O)O)cc1	-0.94%	

Source: ChEMBL document CHEMBL4808148, “HDAC6 screening dataset using tau-based substrate in an enzymatic assay yields selective inhibitors and activators” (2021)
